Sampled rows, rich in hits. Any-hit rate of the full collection: about 3.6%.
HSF1 inh: HSF1 inhibitors in luciferase reporter cells, primary screen, cell-based, NIH3T3, luminescence; NIH3T3-HGL HSE-luciferase, MG132-induced, luminescence 8 h; stronger effect = lower value; 300,000 compounds, 0.77% hits; AID 2098, 2009; activity change, negative = inhibition, % at 7.5 µM (by protocol);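 active = more than half of replicate wells show activity change below -50%, luminescence cut by over half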;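 note: luciferase reports HSF-1 transcriptional activity via heat shock element; 0% = median of DMSO wells and -100% = zero luminescence signal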
TROY signal inh: inhibitors of TROY-driven NF-kB signaling, primary screen, Q293 LMP1-TROYcd cells, NF-kB luciferase, uHTS; 360,000 compounds, 0.98% hits; inhibition, % at 10 µM; Q293 LMP1-TROYcd NF-kB luciferase reporter, 4 h; AID 1347056, 2019;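 active = compounds whose plate-normalised and pattern-corrected inhibition of the luciferase reporter signal at the single screening dose is 50% or more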
EBV LMP1 NFkB: EBV LMP1-driven NF-kappaB luciferase reporter inhibitors, primary screen, cell-based, luminescence, single point; LMP1-induced NF-kappaB luciferase reporter cells; inhibition, % at 12.5 µM; 350,000 compounds, 0.69% hits; in the data active = inhibition above about 41%;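 note: 0% = neutral control wells and 100% = reference inhibitor control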
TWEAK Fn14 block: inhibitors of TWEAK-Fn14 signaling, primary screen, luciferase reporter cells, uHTS; TWEAK-stimulated Fn14 reporter cells, luciferase luminescence, 8 h; inhibition, % at 10 µM; 360,000 compounds, 2% hits; AID 1159606, 2016; in the data active = inhibition above about 50%
HSF-1 act: HSF-1 activators, primary screen, NIH3T3-HGL cells, MG132 stress, luminescence, single point; activation, % at 9 µM; 300,000 compounds, 1.7% hits; NIH3T3-HGL HSF-1 luciferase reporter, 8 h; 100% = twice DMSO control signal; AID 504408, 2011;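 active = mean replicate activation of at least 50% with a set share of replicates each reaching 50%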;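 note: 0% = median of the neutral control wells and 100% = twice that signal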
LGR2 antag: inhibitors of bursicon-induced LGR2 CRE-luciferase signal, primary screen, cell-based, HEK293, CRE-luciferase reporter, bursicon stimulation | Drosophila bursicon receptor LGR2 (rickets) | bursicon-stimulated, 4 h | inhibition, % at 9.99 µM | 380,000 compounds, 0.35% hits | AID 720647, 2013;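 active = drop in luminescence signal, shown as inhibition above about 50% in the replicate tests, limit read from the data, passing the limit was not always enough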;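 note: agonist challenge used bursicon conditioned medium at about half maximal strength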
Starred values were filed as active, the others as inactive.

Results for CC(=O)Nc1ccccc1N(CC(O)Cn1c2ccccc2c2ccccc21)S(=O)(=O)c1ccc(C)cc1 (stereo unspecified) ?
HSF1 inh: 18; TROY signal inh: 11; EBV LMP1 NFkB: -18; TWEAK Fn14 block: 53*; HSF-1 act: 28; LGR2 antag: 3

What do the screens show for `C=CCN1c2ccccc2[C@]23C[C@@H](C(=O)OC)N(C(=O)CC(C)C)C2=NC(C(=O)OC)=C(C(=O)OC)[C@H]13`?
HSF1 inh: -1; TROY signal inh: 15; EBV LMP1 NFkB: 2; TWEAK Fn14 block: 18; HSF-1 act: -4; LGR2 antag: 2

How did CC(Sc1nc(-c2ccccc2)cc(C(F)(F)F)n1)C(=O)Nc1sc2c(c1C#N)CCC2 (stereo unspecified) do in these assays?
HSF1 inh: 17; TROY signal inh: 2; EBV LMP1 NFkB: -4; TWEAK Fn14 block: -17; HSF-1 act: 57*; LGR2 antag: -2

What do the screens show for `CCN(CCCNC(=O)CCCCn1c(=O)[nH]c2ccccc2c1=O)c1ccccc1`?
HSF1 inh: 55; TROY signal inh: 9; EBV LMP1 NFkB: 11; TWEAK Fn14 block: 9; HSF-1 act: 74*

Results for O=C(c1ccccc1)N1CC2(C1)[C@@H](c1ccccc1)[C@@H](CO)N2C(=O)CC1CC1 ?
LGR2 antag: -3

Results for C[C@@H]1CN([C@H](C)CO)C(=O)c2cc(NC(=O)CCCCCC(=O)Nc3ccccc3N)ccc2O[C@@H]1CN(C)Cc1ccc(C(F)(F)F)cc1 ?
LGR2 antag: -7

How did Cc1cc(C)c(-c2csc(NC(=O)/C=C/c3cccs3)n2)c(C)c1 do in these assays?
HSF1 inh: 2; TROY signal inh: -5; EBV LMP1 NFkB: 6; TWEAK Fn14 block: 69*; HSF-1 act: -3; LGR2 antag: 4

What do the screens show for `C/C(=N\OCc1ccc(C#N)cc1)c1ccccc1`?
HSF1 inh: 41; TROY signal inh: -127; EBV LMP1 NFkB: -22; TWEAK Fn14 block: -26; HSF-1 act: inconclusive

How did CC(C)c1nnc(NC(=O)c2sc3ccccc3c2Cl)s1 do in these assays?
HSF1 inh: 33; TROY signal inh: -26; EBV LMP1 NFkB: -22; TWEAK Fn14 block: -20; HSF-1 act: 49

What do the screens show for `CCSC1(SCC)N=C(N)C2(C#N)C(c3ccc(F)cc3)C12C#N` (stereo unspecified)?
HSF1 inh: 74; EBV LMP1 NFkB: -13; TWEAK Fn14 block: 13; HSF-1 act: 82*

What do the screens show for `Cc1ccccc1-c1cnc2c(c1)C(=O)N([C@H](C)CO)C[C@@H](C)[C@H](CN(C)C(=O)c1ccc(F)cc1)O2`?
LGR2 antag: -3

What do the screens show for `C[C@@H]1CN([C@@H](C)CO)C(=O)c2cc(C#CC3(O)CCCC3)cnc2O[C@@H]1CN(C)C(=O)CC1CC1`?
LGR2 antag: 12

What do the screens show for `CCOc1cc(C(=O)Nc2cccnc2)cc(OCC)c1OCC`?
HSF1 inh: 6; TROY signal inh: 52*; EBV LMP1 NFkB: 0; TWEAK Fn14 block: 21; HSF-1 act: 13; LGR2 antag: -9

How did Cc1cc(/C([O-])=C(/C(=S)Nc2ccccc2)[n+]2ccccc2)c(C)n1-c1ccccc1 do in these assays?
HSF1 inh: -61*; TROY signal inh: -27; EBV LMP1 NFkB: 6; TWEAK Fn14 block: -39; HSF-1 act: -61

Results for CN(C)C(=O)c1cc(Cl)ccc1Sc1cc(Cl)ccc1Cl ?
HSF1 inh: 11; TROY signal inh: -33; EBV LMP1 NFkB: -18; TWEAK Fn14 block: 4; HSF-1 act: 10

Results for C=CCNC(=O)c1cc(-c2ccncc2)nc2c(C)cc(C)cc12 ?
HSF1 inh: -4; TROY signal inh: 84*; EBV LMP1 NFkB: -5; TWEAK Fn14 block: -8; HSF-1 act: -6; LGR2 antag: 0

How did O=C(C[C@@H]1C[C@H]2c3cc(NC(=O)C4CCOCC4)ccc3O[C@H]2[C@@H](CO)O1)NC1CCCCC1 do in these assays?
LGR2 antag: -7

What do the screens show for `CC1=CN2C(=N)/C(=C/c3ccc(C)o3)C(=O)N=C2S1`?
HSF1 inh: 28; TROY signal inh: 16; EBV LMP1 NFkB: 12; TWEAK Fn14 block: 66*; HSF-1 act: 48; LGR2 antag: 37

Compound activity from PubChem.
